From PubChem
BL2 CD40 inh – CD40 pathway inhibition in BL2 cells. AID 1053188. hit rate 0.94% among 83,000. inhibition, % at 10 µM. BL2 NF-kB luciferase reporter, CD40L-induced, 4 h;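 active means mean inhibition of at least 50% with a set share of replicates also reaching that level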;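 further: 0% = neutral control wells and 100% = IKK inhibitor VII at 50 µM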
An asterisk follows results filed as active; + = active, no number; [ ] = dose if it differs, or a comment. This is one part of a sample in which hits are shown more often than they occur.

SMILES	BL2 CD40 inh
O=C(c1ccccc1F)N1CC[C@@H]2[C@@H](CO)Nc3ccc(C#Cc4ccccc4)cc3[C@@H]21	-6
O=C(NCCc1ccccc1)c1noc2c1CCc1ccccc1-2	-38
CO[C@H](C(=O)N(C)C[C@H]1OCc2ccccc2-c2c(n(C)c3ccccc23)C(=O)N([C@@H](C)CO)C[C@H]1C)c1ccccc1	1[25 µM]
O=C(/C=C/c1ccccc1)CC(O)(c1ccccc1)C(F)(F)F (stereo not drawn)	22
O=C(NC1CC1)c1cc2ccccc2o1	-4
O=C1C[C@@H](c2ccccc2)C(=O)N[C@H](c2ccccc2)C/C=C\C[C@H](c2ccccc2)N1	5[25 µM]
COc1ccc(-c2ccc3c(c2)[C@@H]2[C@@H](CCN2C(=O)C2CCC2)[C@H](CO)N3C)cc1	58*
C[C@H]1CN([C@@H](C)CO)C(=O)c2c(c3ccccc3n2C)-c2ccccc2CO[C@@H]1CN(C)C(=O)c1ccncc1	1
CC(=O)NCCc1ccc(O)cc1	3
N#C[C@H]1[C@@H](c2ccc(C#Cc3cccc(F)c3)cc2)[C@@H](CO)N1C(=O)C1CCCC1	1
C[C@@H]1CCCCO[C@H](CN(C)S(=O)(=O)c2cn(C)cn2)[C@@H](C)CN([C@@H](C)CO)C(=O)c2cc(N(C)C)ccc2O1	-7[25 µM]
COC(=O)C(CCCN=C(N)N)NC(=O)CCCc1c(-c2ccccc2)[nH]c2c(F)cc(F)cc12 (stereo not drawn)	9[25 µM]
CC(=O)Nc1ccc2oc(-c3ccccc3)nc2c1	-2
CC(=O)N(C)C[C@H]1Oc2ccc(N(C)C)cc2C(=O)N(C)C[C@@H]1C	12
CN(C)CC(=O)Nc1ccc2c(c1)[C@H]1C[C@@H](CC(=O)N3CCCCC3)O[C@@H](CO)[C@H]1O2	-11[25 µM]
N#Cc1ccccc1COC(=O)c1cc(S(=O)(=O)N2CCOCC2)ccc1F	11
C[C@@H]1CN([C@@H](C)CO)C(=O)c2ccccc2-c2ccccc2CO[C@@H]1CN(C)Cc1ccc(Oc2ccccc2)cc1	62*[25 µM]
COc1ccccc1CNC(=O)C[C@@H]1C[C@H]2c3cc(NC(=O)Nc4ccccc4F)ccc3O[C@H]2[C@@H](CO)O1	-14[25 µM]
CN1C(=O)c2cc(NC(=O)C3CCC3)ccc2OC[C@H]2O[C@H](CC(=O)NCCc3ccncc3)CC[C@H]21	17
C[C@]12CCC3C(CC=C4C[C@@H](O)CC[C@@]43C)C1CCC2[C@]1(C)CCC(=O)O1 (stereo partly drawn)	-7
CCCNc1ccc2ncc(Br)n2n1	36
N#C[C@H]1[C@H](c2ccc(C3=CCCCC3)cc2)[C@H](CO)N1C(=O)NC1CCCCC1	27
COc1cccc(C#Cc2ccc([C@H]3[C@@H](CO)N(C(=O)C4CCCC4)[C@H]3C#N)cc2)c1	-2
CC(C)NC(=O)N1C[C@H]2[C@@H](c3ccccc31)[C@@H](CO)N2C(=O)c1ccc(F)cc1	10[25 µM]
O=C(Cc1ccccc1)N1CC[C@H]2[C@H](CO)Nc3ccc(-c4cccc(F)c4)cc3[C@H]21	4[25 µM]
SMILES	BL2 CD40 inh
Cc1ccc(NC(=O)C[C@H]2CC[C@H]3[C@@H](COc4ccc(NC(=O)C5CCC5)cc4C(=O)N3C)O2)cc1	-4
OCc1cc2ncnc(Nc3ccc(O)c(Br)c3)c2cc1CO	-5[25 µM]
c1ccc(-n2nnc3c(N4CCOCC4)ncnc32)cc1	68*
O=C(/C=C\Nc1ccccc1Br)c1ccc2c(c1)OCO2	57*
CN(C)c1ccc2c(c1)[C@@H]1C[C@@H](CC(=O)NCc3ccccc3F)O[C@H](CO)[C@@H]1O2	-7[25 µM]
C[C@@H](NC(=O)N(C)C[C@@H]1OCc2ccccc2-c2c(n(C)c3ccccc23)C(=O)N([C@@H](C)CO)C[C@@H]1C)c1ccccc1	3
O=S(=O)(c1cccc(-c2cn3ccccc3n2)c1)N1CCCCC1	7
C=CC(=O)N1C/C(=C/c2ccc(F)cc2)C(=O)/C(=C\c2ccc(F)cc2)C1	68*
CCNC(=O)[C@@H]1[C@@H](CO)[C@@H]2Cn3c(ccc(-c4ccccc4)c3=O)[C@@H]2N1CC	-8[25 µM]
COc1cccc(C(=O)Nc2ccc3c(c2)C(=O)N(C)[C@@H]2CC[C@@H](CC(=O)NCc4ccc(F)cc4)O[C@H]2CO3)c1	1[25 µM]
C[C@H]1CN(C)C(=O)c2cccnc2O[C@H]1CN(C)S(C)(=O)=O	-1
CS(=O)(=O)N1C2CN(CC3CC3)CC1C2c1ccc(Br)cc1 (stereo not drawn)	-9
Cc1occc1-c1nc(-c2ccccn2)no1	-48
O=C(COC(=O)c1ccccc1C(=O)c1ccc(Cl)c([N+](=O)[O-])c1)NC1CC1	98*
O=C1C=CC(=O)C2=C1C1c3ccccc3C2c2ccccc21	59*[25 µM]
N#C[C@H]1[C@H](c2ccc(C#Cc3cccc(F)c3)cc2)[C@@H](CO)N1C(=O)C1CC1	37
O=C1CN(S(=O)(=O)Cc2ccccc2)C[C@@H]2[C@H](c3ccc(C#Cc4ccccc4)cc3)[C@H](CO)N12	28[25 µM]
C[C@H]1CN([C@@H](C)CO)C(=O)c2c(c3ccccc3n2C)-c2ccccc2CO[C@H]1CN(C)Cc1ccccc1C(F)(F)F	8[25 µM]
C[n+]1c(-c2ccccc2)cc2c(=Cc3ccc([N+](=O)[O-])cc3)c3ccccc3n21	110*
COc1ccccc1S(=O)(=O)N1CC[C@@H]2[C@@H](CO)Nc3ccc(-c4ccc(C#N)cc4)cc3[C@@H]21	3[25 µM]
CNC[C@H]1Oc2ccc(N(S(C)(=O)=O)S(C)(=O)=O)cc2C(=O)N(C)C[C@@H]1C	-1
CCOC(=O)N(C)C[C@@H]1OCc2cn(nn2)CCCC(=O)N([C@@H](C)CO)C[C@@H]1C	-5
O=C(Nc1ccccc1F)N[C@H]1C=C[C@H](CC(=O)N2CCCCC2)O[C@@H]1CO	-3
O=C(C[C@@H]1C[C@@H]2c3cc(NC(=O)c4cccnc4)ccc3O[C@@H]2[C@H](CO)O1)NC1CCCC1	2
O=C(C1CCCCC1)N1C[C@@H]2[C@H](c3ccccc31)[C@H](CO)N2C(=O)c1ccccc1	5
SMILES	BL2 CD40 inh
COc1ccc(NC(=O)Nc2ccc3c(c2)[C@@H]2C[C@H](CC(=O)N4CCN(C)CC4)O[C@@H](CO)[C@@H]2O3)cc1	-3[25 µM]
CCCCCCCCNC(C)C(O)c1ccc(SC(C)C)cc1 (stereo not drawn)	39*
CC(=O)N1[C@H](C(=O)Nc2ccccc2)[C@@H](CO)[C@@H]2Cn3c(ccc(C4=CCCCC4)c3=O)[C@@H]21	-2[25 µM]
CNC[C@@H]1Oc2ccc(N)cc2C(=O)N(C)C[C@@H]1C	4
N#C[C@H]1N[C@@H](CO)[C@@H]1c1ccc(C#Cc2ccccc2F)cc1	+[25 µM]
CC(NCCc1ccc(O)cc1)C(O)c1ccc(O)cc1 (stereo not drawn)	-1
CC(=O)Nc1nccc(-c2cc(-c3ccccc3)no2)n1	-90
Cc1c(C#N)c(N)nc(Cl)c1C#N	3
c1ccc(-c2nnc3n2N=C(c2ccc4c(c2)OCO4)CS3)nc1	6
Cc1noc(C)c1S(=O)(=O)N(C)C[C@@H]1Oc2ccc(NS(=O)(=O)c3ccc(Cl)cc3)cc2CC(=O)N([C@H](C)CO)C[C@H]1C	-5
Cc1noc(C)c1S(=O)(=O)N(C)C[C@H]1OCCCC[C@@H](C)Oc2ccc(NC(=O)CCC(F)(F)F)cc2C(=O)N([C@@H](C)CO)C[C@@H]1C	12[25 µM]
CC=Cc1ccc2n(c1=O)C[C@@H]1[C@@H](CO)[C@H](C(=O)NCC)[C@H]2N1Cc1nccs1 (mixture of isomers)	2[25 µM]
O=C(C1CCOCC1)N1CC(=O)N2[C@H](C1)[C@H](c1ccc(/C=C/c3ccccc3)cc1)[C@@H]2CO	0[25 µM]
